In PubChem BioAssay (NCI):
Several values for one entry are separate records, joined by “and”; a condition that tells them apart may be missing. Equal values may be shown once. About 83,000 compounds went through this panel and 20% of them were active in at least one assay; those are over-represented in the sample as a whole.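 Interpretation: 100, growth as untreated; towards 0, rising growth inhibition; 0, no net growth; 0 to -100, cell death. Compounds scoring below 10 were considered active.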 Activity calls are given as the source filed them.

Assays:
Experiment in all cases: NCI-60 one-dose screen, 48 h (100 = growth as untreated, 0 = no growth, -100 = all killed)
Conditions in all cases: 10 µM unless noted
[1] = system: SK-MEL-2 melanoma
[2] = system: EKVX NSCLC
[3] = system: SN12C renal
[4] = system: UO-31 renal
[5] = system: TK-10 renal
[6] = system: ACHN renal
[7] = system: CAKI-1 renal
[8] = system: A498 renal
[9] = system: HL-60(TB) leukemia
[10] = system: CCRF-CEM leukemia
[11] = system: MOLT-4 leukemia
[12] = system: SR leukemia
[13] = system: RPMI-8226 leukemia
[14] = system: OVCAR-8 ovarian
[15] = system: OVCAR-5 ovarian
[16] = system: OVCAR-4 ovarian
[17] = system: SK-OV-3 ovarian
[18] = system: IGROV1 ovarian
[19] = system: OVCAR-3 ovarian
[20] = system: HS 578T breast

Measured: growth

CC(=O)Cc1ccc2c(c1)OCO2
inactive: [1] 112% | [2] 109% | [3] 101% | [4] 102% | [5] 110% | [6] 108% | [7] 96.9% | [8] 116% | [9] 77.4% | [10] 108% | [11] 121% | [12] 122% | [13] 113% | [14] 96.6% | [15] 94% | [16] 135% | [17] 107% | [18] 111% | [19] 110% | [20] 111%

OCCN=Cc1c[nH]c2ccccc12
inactive: [1] 109% | [2] 93.8% | [3] 93.3% | [4] 75.7% | [5] 122% | [6] 94.3% | [7] 80.4% | [8] 107% | [9] 101% | [10] 114% | [11] 101% | [12] 95.4% | [13] 120% | [14] 100% | [15] 91% | [17] 98.6% | [18] 104% | [19] 97.7% | [20] 97.5%

COC(=O)C1=CCCN(C)C1
inactive: [1] 106% and 30.5% | [2] 97.8% and 98.7% | [3] 107% and 105% | [4] 80.4% and 94% | [5] 106% and 103% | [6] 96.9% | [7] 93.7% and 102% | [8] 97.8% and 112% | [9] 108% and 122% | [10] 102% | [11] 105% and 97.6% | [13] 106% | [14] 105% | [15] 94.9% | [16] 107% and 101% | [17] 111% and 110% | [18] 102% and 145% | [19] 120% and 118%

N#CC(NC(=O)CCl)=C(Cl)Cl
active: [2] -45.3% | [4] -40% | [5] -13.1% | [6] -88.7% | [7] -99.4% | [9] -58.3% | [10] -21.9% | [11] -33.6% | [13] -22% | [14] -39.3% | [18] -38.6% | [19] -30.9%
inactive: [1] 51.5% | [3] 29% | [8] 63.4% | [15] 44.4% | [16] 21.1% | [17] 88.5% | [20] 14.8%

Cc1cc(NC(=O)NCCCOc2ccc(N3C(N)=NC(N)=NC3(C)C)cc2Cl)ccc1S(=O)(=O)F
inactive: [1] 42.2% | [2] 43% | [3] 27.8% | [4] 94.9% | [5] 46.5% | [6] 72.6% | [7] 107% | [8] 94.6% | [9] 29.1% | [10] 32.4% | [11] 37.5% | [12] 22.4% | [13] 36.6% | [14] 31.7% | [15] 43.1% | [16] 34.5% | [17] 65.3% | [19] 24.2% | [20] 60.3%

C/C(=C\c1ccn(-c2ccc(N)c(C(F)(F)F)c2)n1)[C@@H]1C[C@@H]2O[C@]2(C)CCC[C@H](C)[C@H](O)[C@@H](C)C(=O)C(C)(C)[C@@H](O)CC(=O)O1
inactive: [1] 45.1% | [2] 39.7% | [3] 41.3% | [4] 32.7% | [5] 52.6% | [6] 46.3% | [7] 52.1% | [8] 22.6% | [10] 14.3% | [11] 10.2% | [14] 28.4% | [15] 23% | [17] 45% | [18] 40.4% | [20] 25.1%
active: [9] 7.41% | [12] 7.67% | [13] 9.58% | [19] -0.83%

CCCCS(=O)(=O)Cl
inactive: [1] 106% | [2] 94.8% | [3] 104% | [4] 100% | [5] 103% | [6] 110% | [7] 100% | [8] 97.9% | [9] 105% | [10] 103% | [11] 116% | [12] 104% | [13] 109% | [14] 105% | [15] 104% | [16] 97.8% | [17] 110% | [18] 116% | [19] 120% | [20] 102%

CC[CH2][Sn]([Cl])([Cl])[CH2]CC.Oc1ccccc1C=NCCN=Cc1ccccc1O
active: [8] 7.69% and -34% | [10] 2.05% and 0.18% | [13] -24.1% and -10.1%
inactive: [1] 34.1% and 13.1% | [2] 85.2% and 75.2% | [3] 52.2% and 58.8% | [4] 53.9% and 32.8% | [6] 47.8% and 29.3% | [7] 50.4% and 33.6% | [11] 40.2% and 12.6% | [12] 24.8% and 21.8% | [14] 87.8% and 72.5% | [15] 97.1% and 84.2% | [16] 69.6% | [17] 109% and 92.2% | [18] 74.1% and 61.9% | [19] 86.8% and 44.3% | [20] 77.7% and 48.6%
7.92% (active) and 64.9% (inactive): [9]
17.6% (inactive) and -44.9% (active): [5]

C[C@]12CCc3nc(-c4ccc(O)c(O)c4)sc3C1=CC[C@@H]1[C@@H]2CC[C@]2(C)C(=O)CC[C@@H]12
active: [13] 9.9%
inactive: [1] 104% | [2] 95.7% | [3] 72.7% | [4] 43% | [5] 53.6% | [6] 51.3% | [7] 39.7% | [8] 113% | [9] 51.4% | [10] 47.5% | [11] 45.4% | [12] 39.3% | [14] 29.9% | [15] 112% | [17] 89.7% | [18] 38.6% | [19] 87.5% | [20] 66.8%

CCOC(=O)P(=O)(OCC)OCC
inactive: [1] 113% | [2] 124% | [3] 101% | [4] 92.3% | [5] 107% | [6] 105% | [7] 119% | [8] 102% | [9] 113% | [10] 118% | [11] 100% | [12] 92.5% | [13] 112% | [14] 101% | [15] 112% | [17] 98.3% | [18] 89.5% | [19] 113% | [20] 109%

CC[C@H](C)[C@H]1O[C@]2(C=C[C@@H]1C)C[C@@H]1C[C@@H](C/C=C(\C)[C@@H](O[C@H]3C[C@H](OC)[C@@H](O[C@H]4C[C@H](OC)[C@@H](NC)[C@H](C)O4)[C@H](C)O3)[C@@H](C)/C=C/C=C3\CO[C@@H]4[C@H](O)C(C)=C[C@@H](C(=O)O1)[C@]34O)O2
active: [1] -54.5% | [2] -40.9% | [3] -47.5% | [4] -63.2% | [5] -76% | [6] -33.9% | [8] -7.23% | [9] -59.8% | [10] -43% | [11] -42.3% | [12] -32.4% | [13] -30.7% | [15] -34.5% | [16] -1.85% | [17] -36.6% | [19] -68.8% | [20] -42.9%
inactive: [7] 18.7% | [14] 10.7%

CCOC(=O)C1C(C=C(C)C)C1(C)C (centres undefined)
inactive: [1] 121% | [2] 110% | [3] 104% | [4] 120% | [5] 107% | [6] 100% | [7] 95.8% | [8] 105% | [9] 117% | [10] 82.6% | [11] 85.1% | [12] 99.7% | [13] 96.9% | [14] 99.6% | [15] 80.5% | [16] 116% | [17] 105% | [19] 103% | [20] 115%

Oc1cc(Cl)ccc1Oc1ccc(Cl)cc1Cl
active: [4] -0.646% | [6] 7.4% | [9] -24.9% | [11] 5.71% | [12] 3.21% | [13] 9.47% | [19] 6.75% | [20] -18.1%
inactive: [1] 16.6% | [2] 42.7% | [3] 10.9% | [5] 102% | [7] 90.5% | [8] 103% | [10] 24.8% | [14] 10.7% | [15] 86.2% | [16] 29.9% | [17] 89.2% | [18] 52.4%

CC[C@H](C)[C@H](NC(=O)CN(C)C)C(=O)N(C)[C@H](C[C@@H](OC(C)=O)c1nc(C(=O)NC23CC(C(=O)OC)(C2)C3)cs1)C(C)C
inactive: [1] 37.5% | [2] 32.8% | [3] 31.3% | [4] 50.1% | [5] 43.5% | [6] 46.9% | [7] 51.6% | [11] 12.3% | [12] 17.8% | [13] 18.8% | [14] 19.1% | [15] 71.9% | [17] 32.6% | [18] 33% | [20] 31.9%
active: [8] 9.1% | [9] -18.9% | [10] 6.24% | [19] -47.2%
